Experimental findings from PubChem BioAssay (EPA / NIEHS) are described below.

In general, AC50 refers to the concentration giving half of the maximal activity seen.

The nature of assay [1]: ATG_DR4_LXR_CIS: Attagene CIS-FACTORIAL HepG2 Assay for human Liver X Receptor (LXR), DR4 submotif (AID 2282929). To be noted: HepG2 Attagene DR4 cis-reporter, mRNA transcription; actives raise or lower the signal. The method, boiled down:
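Fluorescence intensity of labelled reporter cDNA fragments, separated by capillary electrophoresis, gives the signal. HepG2 cells bearing cis-regulated reporter constructs were treated 24 h; activity fitted bidirectionally relative to DMSO negative control.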

A short description of assay [2]: ATG_Ets_CIS: Attagene CIS-FACTORIAL HepG2 Assay for human Erythroblast Transformation Specific (ETS) (AID 2282941). To be noted: HepG2 ETS cis-reporter transcription, actives raise or lower the signal. The method, boiled down:
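Multiplexed reporter transcript profiling: HepG2, 24 h treatment, total RNA to cDNA, PCR, 6-FAM labelling, HpaI cut, capillary electrophoresis. Gain- or loss-of-signal fitted against DMSO.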

The nature of assay [3]: ATG_M_06_CIS: Attagene CIS-FACTORIAL HepG2 Assay for M06 Transcription Factor (Internal Marker) (AID 2282950). To be noted: HepG2 Attagene CIS-FACTORIAL M06 internal marker reporter; actives raise or lower the signal. The method, boiled down: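 Measured 24 h post-dosing in transiently transfected HepG2 cells, this internal-marker endpoint reports reporter mRNA via RT-PCR with fluorescent primer extension and capillary electrophoresis. DMSO served as negative control and baseline for bidirectional fitting.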

In assay [4] the target is Hepatocyte nuclear factor 6 (Homo sapiens) (UniProt Q9UBC0). Description: ATG_HNF6_CIS: Attagene CIS-FACTORIAL HepG2 Assay for human Hepatocyte Nuclear Factor 6 (HNF6) (AID 2282952). Conditions: HepG2 Attagene cis-factorial HNF6 reporter transcription; actives raise or lower the signal. The method, boiled down:
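Endogenous factor activity read in transiently transfected HepG2 via promoter-regulated reporter transcripts. RNA harvested 24 h post-dosing, reverse-transcribed, PCR-amplified, FAM-labelled, HpaI-digested and resolved by capillary electrophoresis; fitted in both directions against DMSO.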

In assay [5] the target is Heat shock factor protein 1 (Homo sapiens) (UniProt Q00613). Nature of the assay: ATG_HSE_CIS: Attagene CIS-FACTORIAL HepG2 Assay for human Heat Shock Transcription Factor 1 (HSE) (AID 2282953). To be noted: HepG2 HSE cis-reporter, Attagene RNA transcription; actives raise or lower the signal. The method, boiled down:
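Reporter mRNA induction in HepG2 is measured 24 h after dosing, using transiently transfected multiplexed cis-regulated reporter units. Signal comes from capillary electrophoresis of labelled RT-PCR products, with DMSO as negative control.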

A short description of assay [6]: ATG_Sox_CIS: Attagene CIS-FACTORIAL HepG2 Assay for human SRY-box transcription factor (SOX) (AID 2282960). Conditions: HepG2 Attagene cis-factorial SOX reporter, mRNA; actives raise or lower the signal. The procedure, abridged: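 Measures mRNA induction of a SOX1-associated reporter in HepG2 after 24 h dosing. Fluorescently labelled RT-PCR fragments are separated by capillary electrophoresis, and gain or loss relative to DMSO control is fitted.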

Assay [7] is described as follows: ATG_TA_CIS: Attagene CIS-FACTORIAL HepG2 Assay for human TA Basal Promoter (AID 2282964). Conditions: HepG2 Attagene CIS-factorial TA basal promoter reporter; actives raise or lower the signal. The procedure, abridged:
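Cis-factorial format in HepG2: reporters report endogenous factors, not chimeric Gal4 fusions. After 24 h treatment, reporter transcripts were measured by RT-PCR-capillary electrophoresis fluorescence, analysed bidirectionally versus DMSO.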

Assay [8] can be described thus: ATG_TCF_b_cat_CIS: Attagene CIS-FACTORIAL HepG2 Assay for human T-Cell-Factor with beta-catenin (TCF/b-cat) (AID 2282965). To be noted: HepG2 TCF/beta-catenin cis-reporter transcription, actives raise or lower the signal. The method, boiled down: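 Measured: reporter mRNA in HepG2 transiently transfected with cis-promoter reporter units, 24 h after chemical addition. Fitting was bidirectional, DMSO as negative control.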

The nature of assay [9]: ATG_TAL_CIS: Attagene CIS-FACTORIAL HepG2 Assay for human TAL Basal Promoter (AID 2282966).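 Note: background control endpoint measuring basal TAL promoter reporter mRNA not a specific factor.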 Conditions: HepG2 Attagene cis-factorial TAL promoter reporter; actives raise or lower the signal. The method, boiled down:
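Background-control endpoint: basal TAL promoter reporter transcripts in transiently transfected HepG2, measured 24 h after dosing. Read-out by RT-PCR with fluorescent primer extension and capillary electrophoresis; gain or loss of signal fitted relative to DMSO.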

Assay [10] is described as follows: ATG_TGFb_CIS: Attagene CIS-FACTORIAL HepG2 Assay for human Transforming Growth Factor (TGF) (AID 2282967). Conditions: HepG2 Attagene CIS TGFb reporter, mRNA transcription; actives raise or lower the signal. The procedure, abridged: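 Multiplexed cis-reporter HepG2 system, 24 h treatment; mRNA induction read by fluorescence after RT-PCR and CE; DMSO negative control, bidirectional curve fitting.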

The target in assay [11] is X-box-binding protein 1 (Homo sapiens) (UniProt P17861). Description: ATG_Xbp1_CIS: Attagene CIS-FACTORIAL HepG2 Assay for human X-box Binding Protein 1 (XBP1) (AID 2282972). Conditions: HepG2 XBP1 cis-element reporter, Attagene multiplex; actives raise or lower the signal. The method, boiled down: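 Human hepatoma HepG2, cis-element reporter system, 24 h treatment; mRNA quantified by RT-PCR/CE fluorescence; fit relative to DMSO.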

The target in assay [12] is Transcriptional activator Myb (Homo sapiens) (UniProt P10242). Description: ATG_Myb_CIS: Attagene CIS-FACTORIAL HepG2 Assay for human Myeloblastosis (Myb) Proto-Oncogene Transcription Factor (AID 2282986). To be noted: HepG2 Attagene CIS-FACTORIAL Myb reporter transcription; actives raise or lower the signal. The procedure, abridged:
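Transiently transfected HepG2 cells, treated 24 h. Reporter mRNA quantified by RT-PCR/capillary electrophoresis; bidirectional fit relative to DMSO.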

For assay [13], the target named is Nuclear respiratory factor 1 (Homo sapiens) (UniProt Q16656). Nature of the assay: ATG_NRF1_CIS: Attagene CIS-FACTORIAL HepG2 Assay for human Nuclear Respiratory Factor 1 (NRF1) Orphan Gene (AID 2282987). Conditions: HepG2 NRF1 cis-element reporter, Attagene multiplex; actives raise or lower the signal. The procedure, abridged:
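Cells (HepG2, transient MRTU transfection) are exposed to compound for 24 h, then RNA isolated and reporter mRNA amplified and fluorescently labelled. Fragments are separated by capillary electrophoresis; signal change is fitted bidirectionally relative to DMSO.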

The target in assay [14] is Myc proto-oncogene protein (Homo sapiens) (UniProt P01106). Nature of the assay: ATG_Myc_CIS: Attagene CIS-FACTORIAL HepG2 Assay for human Myelocytomatosis (Myc) Proto-Oncogene Transcription Factor (AID 2282990). Conditions: HepG2, Attagene cis-reporter transcription factor activity; actives raise or lower the signal. The method, boiled down:
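Cells of the HepG2 human liver line bear multiple cis-driven reporter transcription units. Reporter mRNA after 24 h exposure is reverse-transcribed, amplified, labelled and resolved by capillary electrophoresis, with gain- or loss-of-signal fitting relative to DMSO.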

The nature of assay [15]: ATG_NRF2_ARE_CIS: Attagene CIS-FACTORIAL HepG2 Assay for human Nuclear Factor Erythroid 2 Related Factor 2 (NFR2) response to Antioxidant Response Elements (ARE) (AID 2282992).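 For AC50: reporter mRNA level measured by RT-PCR and capillary electrophoresis fluorescence.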 Conditions: HepG2 Attagene ARE/NRF2 reporter, transcription factor activity; actives raise or lower the signal. The procedure, abridged: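 Fluorescence intensity of reporter-specific cDNA fragments, separated by capillary electrophoresis, reflects mRNA induction in transfected HepG2 cells at 24 h. Activity is fitted bidirectionally, DMSO serving as baseline.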

Assay [16] is described as follows: ATG_Oct_MLP_CIS: Attagene CIS-FACTORIAL HepG2 Assay for human Octamer-Binding Transcription Factor (Oct) (AID 2282993). Conditions: HepG2 Attagene cis-factorial Oct reporter, mRNA; actives raise or lower the signal. The method, boiled down: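 After 24 h compound exposure, transfected HepG2 cells were lysed for total RNA; reporter-specific cDNA was PCR-amplified, fluorescently labelled and sized by capillary electrophoresis. Bidirectional curve fitting used DMSO as baseline.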

Assay [17] has as its target Cellular tumor antigen p53 (Homo sapiens) (UniProt P04637). Nature of the assay: ATG_p53_CIS: Attagene CIS-FACTORIAL HepG2 Assay for human p53 Transcription Factor (AID 2282994). Conditions: HepG2 p53 cis-element reporter, Attagene mRNA; actives raise or lower the signal. The method, boiled down: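 Transiently transfected HepG2 (multiple cis reporter transcription units); exposure 24 h; reporter RNA via RT-PCR, 6-FAM extension, 2 h HpaI digest at 37 C, CE detection; DMSO baseline.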

For assay [18], the target named is Nuclear receptor subfamily 1 group I member 2 (Homo sapiens) (UniProt O75469). Nature of the assay: ATG_PXR_TRANS: Attagene TRANS-FACTORIAL HepG2 Assay for human Pregnane X Receptor (PXR) (AID 2283008; active = hit-call score of the fitted dose curve at least 0.9, where 1 is the maximum). The method, boiled down: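 Transient HepG2 transfectants carrying multiplexed reporter transcription units; PXR activity read through a Gal4 chimera. 24 h exposure. RT-PCR/CE fluorescence; upward curve fit referenced to DMSO.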

Assay [19] is described as follows: ATG_XTT_Cytotoxicity: Cytotoxicity Assessment in the Attagene TRANS-FACTORIAL HepG2 Assay (AID 2283584; active = hit-call score of the fitted dose curve at least 0.9, where 1 is the maximum). The procedure, abridged: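 Viability endpoint from XTT after 24 h chemical exposure of reporter-transfected human HepG2 liver cells; signal loss fitted relative to DMSO negative control.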
For assay [20], the target named is Hypoxia-inducible factor 1-alpha (Homo sapiens) (UniProt Q16665). Nature of the assay: ATG_HIF1a_CIS: Attagene CIS-FACTORIAL HepG2 Assay for human Hypoxia Inducible Factor 1 (HIF1A) (AID 2282951). To be noted: HepG2 Attagene cis-factorial HIF1a reporter transcription; actives raise or lower the signal. The procedure, abridged: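 Fluorescence intensity of capillary-separated, 6-FAM-labelled reporter amplicons gives mRNA induction in HepG2 cells carrying transfected cis-promoter reporter units; cells exposed 24 h, responses fitted up or down from DMSO.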

Results filed as inconclusive are left out. Activity calls are given as the source filed them. Rule for the calls, unless noted: active = hit-call score of the fitted dose curve at least 0.9, where 1 is the maximum; inactive = score below 0.9.

Cellular tumor antigen p53 (Homo sapiens), sequence (P04637 whole entry, looked up): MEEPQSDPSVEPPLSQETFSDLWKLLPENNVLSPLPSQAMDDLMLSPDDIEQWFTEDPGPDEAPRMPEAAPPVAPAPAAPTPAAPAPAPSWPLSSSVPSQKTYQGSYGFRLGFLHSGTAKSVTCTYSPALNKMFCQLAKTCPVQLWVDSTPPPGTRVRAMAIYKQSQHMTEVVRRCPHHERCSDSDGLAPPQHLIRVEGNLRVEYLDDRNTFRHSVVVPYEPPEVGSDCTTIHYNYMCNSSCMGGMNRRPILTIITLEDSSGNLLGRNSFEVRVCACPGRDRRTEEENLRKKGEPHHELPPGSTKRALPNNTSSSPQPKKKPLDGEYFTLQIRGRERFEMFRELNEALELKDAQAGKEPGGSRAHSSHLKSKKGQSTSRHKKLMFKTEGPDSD
Myc proto-oncogene protein (Homo sapiens), sequence (P01106 whole entry, looked up): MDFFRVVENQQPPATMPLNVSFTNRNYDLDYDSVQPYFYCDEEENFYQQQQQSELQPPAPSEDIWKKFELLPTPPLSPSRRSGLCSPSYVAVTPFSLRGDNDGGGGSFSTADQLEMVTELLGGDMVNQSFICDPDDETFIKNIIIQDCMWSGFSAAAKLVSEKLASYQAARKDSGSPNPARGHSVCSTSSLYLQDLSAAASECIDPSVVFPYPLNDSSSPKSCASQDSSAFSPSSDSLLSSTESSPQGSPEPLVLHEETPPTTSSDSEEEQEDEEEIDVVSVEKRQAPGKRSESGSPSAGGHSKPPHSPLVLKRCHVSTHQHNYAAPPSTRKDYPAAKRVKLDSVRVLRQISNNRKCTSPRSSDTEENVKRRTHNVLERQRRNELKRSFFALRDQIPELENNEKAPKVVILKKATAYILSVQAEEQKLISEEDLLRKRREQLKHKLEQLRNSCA
X-box-binding protein 1 (Homo sapiens), sequence (P17861 whole entry, looked up): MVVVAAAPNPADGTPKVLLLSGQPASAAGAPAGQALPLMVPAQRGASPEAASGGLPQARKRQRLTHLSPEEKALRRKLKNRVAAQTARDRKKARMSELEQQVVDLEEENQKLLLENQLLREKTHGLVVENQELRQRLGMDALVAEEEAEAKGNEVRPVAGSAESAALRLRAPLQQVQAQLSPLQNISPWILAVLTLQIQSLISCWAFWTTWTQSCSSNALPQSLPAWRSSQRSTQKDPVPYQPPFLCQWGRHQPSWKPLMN
Hypoxia-inducible factor 1-alpha (Homo sapiens), sequence (Q16665 whole entry, looked up): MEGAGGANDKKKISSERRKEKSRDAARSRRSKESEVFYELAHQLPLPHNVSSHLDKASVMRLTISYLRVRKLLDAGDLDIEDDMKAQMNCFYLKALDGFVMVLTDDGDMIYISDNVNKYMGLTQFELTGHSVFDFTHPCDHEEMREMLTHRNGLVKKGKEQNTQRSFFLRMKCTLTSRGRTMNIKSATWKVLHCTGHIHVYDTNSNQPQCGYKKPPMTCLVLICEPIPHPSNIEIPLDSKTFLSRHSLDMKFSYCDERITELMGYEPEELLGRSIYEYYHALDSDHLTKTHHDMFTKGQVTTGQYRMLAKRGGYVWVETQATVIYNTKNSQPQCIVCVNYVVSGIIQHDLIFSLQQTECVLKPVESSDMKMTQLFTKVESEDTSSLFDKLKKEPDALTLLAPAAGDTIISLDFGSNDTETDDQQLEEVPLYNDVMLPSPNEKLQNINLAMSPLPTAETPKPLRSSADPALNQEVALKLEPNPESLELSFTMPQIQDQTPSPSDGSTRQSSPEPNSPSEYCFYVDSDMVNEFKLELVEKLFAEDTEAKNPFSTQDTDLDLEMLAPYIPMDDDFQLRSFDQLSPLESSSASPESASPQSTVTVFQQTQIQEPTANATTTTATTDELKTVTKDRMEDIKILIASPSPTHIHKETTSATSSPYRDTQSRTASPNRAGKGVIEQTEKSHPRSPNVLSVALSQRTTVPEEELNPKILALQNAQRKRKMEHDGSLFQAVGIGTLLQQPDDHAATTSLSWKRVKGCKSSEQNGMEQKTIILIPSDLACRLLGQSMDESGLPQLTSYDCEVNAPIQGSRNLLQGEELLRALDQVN
Hepatocyte nuclear factor 6 (Homo sapiens), sequence (Q9UBC0 whole entry, looked up): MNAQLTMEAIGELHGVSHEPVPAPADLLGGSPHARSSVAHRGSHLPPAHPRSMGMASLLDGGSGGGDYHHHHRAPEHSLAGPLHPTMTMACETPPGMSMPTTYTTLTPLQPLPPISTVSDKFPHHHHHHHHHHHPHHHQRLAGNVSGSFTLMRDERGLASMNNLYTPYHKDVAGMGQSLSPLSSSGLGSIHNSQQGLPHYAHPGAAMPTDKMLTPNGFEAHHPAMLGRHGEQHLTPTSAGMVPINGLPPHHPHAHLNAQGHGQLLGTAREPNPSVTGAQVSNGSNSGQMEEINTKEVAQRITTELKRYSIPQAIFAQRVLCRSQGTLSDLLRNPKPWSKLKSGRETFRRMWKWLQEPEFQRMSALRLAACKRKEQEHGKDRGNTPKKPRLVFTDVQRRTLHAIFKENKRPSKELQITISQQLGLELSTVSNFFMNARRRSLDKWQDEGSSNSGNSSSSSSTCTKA
Nuclear receptor subfamily 1 group I member 2 (Homo sapiens), sequence (O75469 whole entry, looked up, the tested form may be a part): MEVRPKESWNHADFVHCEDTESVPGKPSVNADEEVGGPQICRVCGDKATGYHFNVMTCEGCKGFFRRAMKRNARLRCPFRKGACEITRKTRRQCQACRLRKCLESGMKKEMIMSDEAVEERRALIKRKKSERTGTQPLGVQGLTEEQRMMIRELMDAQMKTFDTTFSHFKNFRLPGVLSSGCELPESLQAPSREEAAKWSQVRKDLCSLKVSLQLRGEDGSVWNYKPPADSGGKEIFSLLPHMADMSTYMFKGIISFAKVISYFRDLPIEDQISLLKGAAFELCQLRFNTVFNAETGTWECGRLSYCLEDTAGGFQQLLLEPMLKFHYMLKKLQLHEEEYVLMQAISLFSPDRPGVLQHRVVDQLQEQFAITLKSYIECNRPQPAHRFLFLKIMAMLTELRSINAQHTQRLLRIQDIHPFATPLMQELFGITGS
Transcriptional activator Myb (Homo sapiens), sequence (P10242 whole entry, looked up): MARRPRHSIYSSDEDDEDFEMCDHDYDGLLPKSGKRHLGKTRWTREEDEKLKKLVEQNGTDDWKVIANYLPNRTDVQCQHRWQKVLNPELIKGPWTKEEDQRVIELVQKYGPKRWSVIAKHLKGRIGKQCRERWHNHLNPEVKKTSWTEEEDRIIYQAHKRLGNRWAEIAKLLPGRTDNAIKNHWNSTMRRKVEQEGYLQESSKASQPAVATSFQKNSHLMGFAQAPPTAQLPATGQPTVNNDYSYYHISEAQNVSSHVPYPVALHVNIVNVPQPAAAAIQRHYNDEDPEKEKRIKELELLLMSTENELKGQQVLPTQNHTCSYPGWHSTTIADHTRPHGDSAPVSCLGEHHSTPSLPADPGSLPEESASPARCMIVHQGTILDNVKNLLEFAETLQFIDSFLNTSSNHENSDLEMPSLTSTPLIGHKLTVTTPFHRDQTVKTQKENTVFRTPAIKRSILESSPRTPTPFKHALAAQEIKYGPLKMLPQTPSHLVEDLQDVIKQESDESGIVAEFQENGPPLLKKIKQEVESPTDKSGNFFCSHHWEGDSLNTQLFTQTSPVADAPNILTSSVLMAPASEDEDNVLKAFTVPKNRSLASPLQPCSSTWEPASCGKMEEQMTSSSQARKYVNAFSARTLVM
Nuclear respiratory factor 1 (Homo sapiens), sequence (Q16656 whole entry, looked up, the tested form may be a part): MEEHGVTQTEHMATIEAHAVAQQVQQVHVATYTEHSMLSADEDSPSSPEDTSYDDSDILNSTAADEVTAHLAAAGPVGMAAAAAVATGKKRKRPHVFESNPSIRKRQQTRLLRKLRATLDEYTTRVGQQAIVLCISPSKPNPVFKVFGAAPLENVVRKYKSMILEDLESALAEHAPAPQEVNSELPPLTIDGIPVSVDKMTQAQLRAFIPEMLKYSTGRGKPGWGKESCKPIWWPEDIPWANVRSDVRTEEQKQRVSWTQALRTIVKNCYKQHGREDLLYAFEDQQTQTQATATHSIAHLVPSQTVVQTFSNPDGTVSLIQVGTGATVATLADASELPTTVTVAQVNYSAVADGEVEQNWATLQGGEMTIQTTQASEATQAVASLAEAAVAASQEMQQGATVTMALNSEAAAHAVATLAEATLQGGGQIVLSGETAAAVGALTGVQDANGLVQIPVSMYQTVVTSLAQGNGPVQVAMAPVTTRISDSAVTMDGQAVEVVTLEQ
Heat shock factor protein 1 (Homo sapiens), sequence (Q00613 whole entry, looked up): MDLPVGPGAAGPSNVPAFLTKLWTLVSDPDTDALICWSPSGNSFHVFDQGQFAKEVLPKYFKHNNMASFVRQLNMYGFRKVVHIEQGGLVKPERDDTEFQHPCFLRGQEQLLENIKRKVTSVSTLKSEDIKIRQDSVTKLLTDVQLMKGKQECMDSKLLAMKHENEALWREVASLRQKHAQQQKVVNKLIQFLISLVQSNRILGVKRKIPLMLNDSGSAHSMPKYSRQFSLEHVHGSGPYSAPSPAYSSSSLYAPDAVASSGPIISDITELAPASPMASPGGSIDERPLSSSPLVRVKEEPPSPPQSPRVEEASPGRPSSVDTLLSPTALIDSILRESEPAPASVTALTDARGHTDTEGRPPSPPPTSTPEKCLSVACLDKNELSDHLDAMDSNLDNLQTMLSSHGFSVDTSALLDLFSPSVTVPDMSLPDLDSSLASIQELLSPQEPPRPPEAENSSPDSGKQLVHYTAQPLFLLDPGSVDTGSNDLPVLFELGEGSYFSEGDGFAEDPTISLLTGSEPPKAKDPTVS

Turning to `CCCc1c(OCCCCc2nn[nH]n2)ccc(C(C)=O)c1O`, the compound was called inactive in assay [1], in assay [2], in [3], in assay [4], in [5] and in assay [6]. For the same compound, the compound was classed as inactive in assay [7], in assay [8], in assay [9], in assay [10], in assay [11] and in [12]. Besides, the compound was called inactive in [13], in assay [14], in assay [16], in assay [17], in assay [18] and in assay [19]. Besides, the concentration at half-maximal activity (AC50) in [15] is 100 µM (active).
Take `CCC(=O)OCc1ccc(OC)cc1`: the compound was called inactive in assay [1], in assay [2], in assay [20], in assay [4], in assay [6] and in assay [7]. The compound was called inactive in assay [8], in assay [9], in assay [10], in [11], in assay [12] and in assay [13]. The compound was classed as inactive in assay [14], in [15], in assay [16], in [17] and in assay [19]. Moreover, the half-maximal activity concentration (AC50) in assay [18] was 31.6 µM (active).
As for `CCCCNC(N)=O`, the result in [1], in assay [3], in assay [20], in assay [4], in [5] and in assay [6] was inactive. The compound was classed as inactive in assay [7], in assay [8], in [9], in assay [10], in assay [11] and in assay [12]. Further, the compound was called inactive in [13], in [14], in [15], in assay [16], in assay [17] and in [18]. For the same compound, in assay [19], the compound was classed as inactive.
Regarding `CC(=O)OC(C)(C)Cc1ccccc1`, the call in assay [1], in assay [2], in [20], in assay [4], in assay [5] and in assay [6] was inactive. In addition, the compound was called inactive in assay [7], in [8], in assay [9], in assay [10], in assay [11] and in assay [12]. For the same compound, the compound was classed as inactive in assay [13], in assay [14], in assay [15], in assay [16], in [17] and in assay [18]. Further, the compound was called inactive in assay [19].
